# Measured values as given in the supplement of paper PMC7411054.
# Counter-ions that a name gives are not always drawn.
# Experiments:
# Details in all cases: treatment time: 24 h
# A549-ACTB-RAB5A [1] = experiment: lowest phenotypically active concentration; higher = less potent
# Procedure, shortened: (§1)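 Fifteen reporter lines derived from A549, HepG2 and WPMY1 cells by gene editing, carrying BFP for segmentation plus GFP and RFP/FusionRed markers, were exposed to 0.3, 1, 3 or 9 µM for 24 h in four wells each and imaged live. Live-cell features from each well were normalised to solvent control wells. A well set counted as deviating when ≥3 of 4 wells lay beyond the 95th percentile of control Euclidean distances, and as reproducible when the median replicate Pearson correlation exceeded the 95th percentile of non-replicates. Phenotypic activity was assigned only when both criteria were met.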
# WPMY1-GM130-SQSTM1 [2] = experiment: as above
# Procedure, shortened: as §1
# A549-ACTB-RAB5A [3] = experiment: phenotypically active (imaging signature differs from DMSO and reproducible) at any of 0.3-9 uM (binary (1 = active, 0 = inactive)); higher = active
# Procedure, shortened: as §1
# A549-CANX-COX4 = experiment: as above
# Procedure, shortened: as §1
# A549-GM130-SQSTM1 [4] = experiment: as above
# Procedure, shortened: as §1
# A549-TP53BP1-CLTA = experiment: as above
# Procedure, shortened: as §1
# A549-TUBA1B-RELA [5] = experiment: as above
# Procedure, shortened: as §1
# HepG2-ACTB-RAB5A [6] = experiment: as above
# Procedure, shortened: as §1
# HepG2-CANX-COX4 = experiment: as above
# Procedure, shortened: as §1
# HepG2-GM130-SQSTM1 = experiment: as above
# Procedure, shortened: as §1
# HepG2-TP53BP1-CLTA = experiment: as above
# Procedure, shortened: as §1
# HepG2-TUBA1B-RELA = experiment: as above
# Procedure, shortened: as §1
# WPMY1-ACTB-RAB5A = experiment: as above
# Procedure, shortened: as §1
# WPMY1-CANX-COX4 = experiment: as above
# Procedure, shortened: as §1
# WPMY1-GM130-SQSTM1 [7] = experiment: as above
# Procedure, shortened: as §1
# WPMY1-TP53BP1-CLTA = experiment: as above
# Procedure, shortened: as §1
# WPMY1-TUBA1B-RELA = experiment: as above
# Procedure, shortened: as §1
# A549-GM130-SQSTM1 [8] = experiment: lowest phenotypically active concentration; higher = less potent
# Procedure, shortened: as §1
# A549-TUBA1B-RELA [9] = experiment: as above
# Procedure, shortened: as §1
# HepG2-ACTB-RAB5A [10] = experiment: as above
# Procedure, shortened: as §1
Structure (SMILES),lowest phenotypically active concentration (A549-ACTB-RAB5A [1]) [µM],lowest phenotypically active concentration (WPMY1-GM130-SQSTM1 [2]) [µM],phenotypically active (A549-ACTB-RAB5A [3]),phenotypically active (A549-CANX-COX4),phenotypically active (A549-GM130-SQSTM1 [4]),phenotypically active (A549-TP53BP1-CLTA),phenotypically active (A549-TUBA1B-RELA [5]),phenotypically active (HepG2-ACTB-RAB5A [6]),phenotypically active (HepG2-CANX-COX4),phenotypically active (HepG2-GM130-SQSTM1),phenotypically active (HepG2-TP53BP1-CLTA),phenotypically active (HepG2-TUBA1B-RELA),phenotypically active (WPMY1-ACTB-RAB5A),phenotypically active (WPMY1-CANX-COX4),phenotypically active (WPMY1-GM130-SQSTM1 [7]),phenotypically active (WPMY1-TP53BP1-CLTA),phenotypically active (WPMY1-TUBA1B-RELA),lowest phenotypically active concentration (A549-GM130-SQSTM1 [8]) [µM],lowest phenotypically active concentration (A549-TUBA1B-RELA [9]) [µM],lowest phenotypically active concentration (HepG2-ACTB-RAB5A [10]) [µM]
CC(C)(C)c1ccc(S(=O)(=O)/C=C/C#N)cc1,9,9,1 (active),0 (inactive),0 (inactive),0 (inactive),0 (inactive),0 (inactive),0 (inactive),1 (active),0 (inactive),1 (active),0 (inactive),1 (active),1 (active),1 (active),0 (inactive),,,
CC(=O)S[C@@H]1CC2=CC(=O)CC[C@]2(C)[C@H]2CC[C@@]3(C)[C@@H](CC[C@@]34CCC(=O)O4)[C@H]12 [spironolactone],9,9,1 (active),0 (inactive),0 (inactive),0 (inactive),0 (inactive),0 (inactive),0 (inactive),0 (inactive),0 (inactive),0 (inactive),0 (inactive),0 (inactive),1 (active),0 (inactive),0 (inactive),,,
CC(C)c1ccc(-c2cc(=O)c3ccccc3o2)cc1,9,3,1 (active),0 (inactive),0 (inactive),0 (inactive),0 (inactive),0 (inactive),0 (inactive),0 (inactive),0 (inactive),0 (inactive),0 (inactive),0 (inactive),1 (active),0 (inactive),0 (inactive),,,
O=C(O/N=C1\c2ccccc2-c2nc3ccccc3nc21)c1ccco1,9,,1 (active),0 (inactive),0 (inactive),0 (inactive),0 (inactive),0 (inactive),0 (inactive),0 (inactive),0 (inactive),0 (inactive),1 (active),1 (active),0 (inactive),1 (active),1 (active),,,
O=c1cc(N2CCOCC2)oc2c(-c3ccccc3)cccc12,,≤ 0.3,0 (inactive),0 (inactive),1 (active),1 (active),1 (active),1 (active),0 (inactive),1 (active),1 (active),1 (active),1 (active),1 (active),1 (active),1 (active),0 (inactive),9,9,9
O=C(COc1cccc2c(=O)[nH]ccc12)c1ccccc1,,,0 (inactive),0 (inactive),1 (active),0 (inactive),0 (inactive),0 (inactive),0 (inactive),0 (inactive),0 (inactive),0 (inactive),0 (inactive),0 (inactive),0 (inactive),0 (inactive),0 (inactive),9,,
CC(=O)N1CCN(c2ccc(OC[C@H]3CO[C@](Cn4ccnc4)(c4ccc(Cl)cc4Cl)O3)cc2)CC1 [Ketoconazole],9,9,1 (active),0 (inactive),0 (inactive),0 (inactive),0 (inactive),0 (inactive),0 (inactive),0 (inactive),0 (inactive),0 (inactive),0 (inactive),0 (inactive),1 (active),0 (inactive),0 (inactive),,,
"Nc1ncnc2c1nc(Br)n2[C@@H]1O[C@@H]2COP(=O)(O)O[C@H]2[C@H]1O [8-Bromo-cAMP, sodium salt]",9,,1 (active),0 (inactive),0 (inactive),0 (inactive),0 (inactive),0 (inactive),0 (inactive),0 (inactive),0 (inactive),0 (inactive),0 (inactive),1 (active),0 (inactive),0 (inactive),0 (inactive),,,
Cc1cc(C(C)Nc2ccccc2)c2nc(N3CCOCC3)cc(=O)n2c1 (centres undefined),9,9,1 (active),0 (inactive),0 (inactive),0 (inactive),0 (inactive),1 (active),0 (inactive),0 (inactive),0 (inactive),0 (inactive),0 (inactive),1 (active),1 (active),0 (inactive),0 (inactive),,,9
CC(=O)C1=C(O)[C@]2(C)C(=CC1=O)Oc1c(C(C)=O)c(O)c(C)c(O)c12 [(+)-Usnic acid],,,0 (inactive),0 (inactive),1 (active),0 (inactive),0 (inactive),0 (inactive),0 (inactive),0 (inactive),0 (inactive),0 (inactive),0 (inactive),0 (inactive),0 (inactive),0 (inactive),0 (inactive),9,,
